According to PubChem BioAssay (EPA / NIEHS):
The source made the active and inactive calls. Rule for the calls: active = hit-call score of the fitted dose curve at least 0.9, where 1 is the maximum; inactive = score below 0.9.

How the values were obtained:
Conditions in all cases: mRNA level, 48 h; actives raise or lower the signal
[1] = read-out: Early growth response protein 1 (EGR1) transcription factor, EGR1 (gene 1958); test: LTEA_HepaRG_EGR1: Life Technologies and Expression Analysis (LTEA) Assay for Early growth response protein 1 (EGR1) transcription factor using HepaRG (AID 2283490)
Summary of the method: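 Read-out is EGR1 mRNA level by qRT-PCR, normalized to three housekeeping genes and analysed for gain or loss of signal against 0.5% DMSO. Source cells: human HepaRG, treated 48 h at up to 100 uM in half-log dilutions.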

[2] = read-out: Ezrin (EZR), EZR (gene 7430); test: LTEA_HepaRG_EZR: Life Technologies and Expression Analysis (LTEA) Assay for Ezrin (EZR) using HepaRG (AID 2283491)
Summary of the method: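 Read-out is EZR transcript level by qRT-PCR, normalized to three housekeeping genes and fitted bidirectionally against the DMSO control. Human HepaRG cells received test chemicals for 48 h at eight half-log concentrations up to 100 uM in 0.5% DMSO.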

[3] = read-out: Cytochrome P450 3A7 (Homo sapiens) (UniProt P24462); test: LTEA_HepaRG_CYP3A7: Life Technologies and Expression Analysis (LTEA) Assay for CYP3A7 using HepaRG (AID 2283492)
Summary of the method: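 HepaRG cells plated 48 h, then dosed in serum-free induction medium for 48 h at 8 concentrations (top 100 uM, half-log steps, 0.5% DMSO). CYP3A7 mRNA by qRT-PCR, normalised to ACTB/GAPDH/POLR2A; bidirectional fit versus DMSO.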

[4] = read-out: CYP3A5 (gene 1577); test: LTEA_HepaRG_CYP3A5: Life Technologies and Expression Analysis (LTEA) Assay for CYP3A5 using HepaRG (AID 2283493)
Summary of the method: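 mRNA induction or loss of CYP3A5 assessed in HepaRG after 48 h dosing, 100 uM top concentration, duplicate wells; TaqMan qRT-PCR with ACTB, GAPDH, POLR2A normalization; 0.5% DMSO as negative control.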

[5] = read-out: Fatty Acid-Binding Protein 1 (FABP1), FABP1 (gene 2168); test: LTEA_HepaRG_FABP1: Life Technologies and Expression Analysis (LTEA) Assay for Fatty Acid-Binding Protein 1 (FABP1) using HepaRG (AID 2283494)
Summary of the method: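 HepaRG, 48 h post-plating switched to serum-free induction medium, then dosed 48 h (duplicate, 8 pts, ≤100 uM, 0.5% DMSO). RNA → Fluidigm TaqMan qRT-PCR, FABP1 normed to ACTB/GAPDH/POLR2A. Bidirectional curve fit vs DMSO.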

[6] = read-out: Cytochrome P450 4A22 (Homo sapiens) (UniProt Q5TCH4); test: LTEA_HepaRG_CYP4A22: Life Technologies and Expression Analysis (LTEA) Assay for Cytochrome P450 4A22 (CYP4A22) using HepaRG (AID 2283495)
Summary of the method: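 qRT-PCR of CYP4A22 mRNA (Fluidigm TaqMan, normalized to three housekeeping genes) after 48 h chemical exposure of HepaRG cells; 8-point half-log series, top 100 uM, 0.5% DMSO vehicle. Bidirectional curve fitting vs DMSO baseline.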

[7] = read-out: Cytochrome P450 7A1 (Homo sapiens) (UniProt P22680); test: LTEA_HepaRG_CYP7A1: Life Technologies and Expression Analysis (LTEA) Assay for Cytochrome P450 7A1 (CYP7A1) using HepaRG (AID 2283496)
Summary of the method: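 Gene expression endpoint in human HepaRG liver cells treated for 48 h with test chemicals (up to 100 uM, 0.5% DMSO). Values come from bidirectional concentration-response fitting versus DMSO.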

[8] = read-out: Glutathione S-Transferase (GSTA2), GSTA2 (gene 2939); test: LTEA_HepaRG_GSTA2: Life Technologies and Expression Analysis (LTEA) Assay for Glutathione S-Transferase (GSTA2) using HepaRG (AID 2283497)
Summary of the method: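 HepaRG, 48 h dosing, 8-pt half-log CRC from 100 uM, 0.5% DMSO vehicle, n=2; RNA → Fluidigm TaqMan qRT-PCR; GSTA2 vs ACTB/GAPDH/POLR2A; gain/loss fit vs DMSO.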

[9] = read-out: Glutamate-cysteine ligase catalytic (GCLC), GCLC (gene 2729); test: LTEA_HepaRG_GCLC: Life Technologies and Expression Analysis (LTEA) Assay for Glutamate-cysteine ligase catalytic (GCLC) using HepaRG (AID 2283498)
Summary of the method: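 Read-out is GCLC transcript level by Fluidigm-based TaqMan qRT-PCR, normalized to three housekeeping genes and fitted in both directions relative to 0.5% DMSO. Human HepaRG cells received chemicals for 48 h, up to 100 uM.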

[10] = read-out: growth arrest and DNA damage 45 (GADD45G), GADD45G (gene 10912); test: LTEA_HepaRG_GADD45G: Life Technologies and Expression Analysis (LTEA) Assay for growth arrest and DNA damage 45 (GADD45G) using HepaRG (AID 2283499)
Summary of the method: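 Differentiated human HepaRG cells in serum-free induction medium were exposed for 48 h to 8 half-log concentrations up to 100 uM in 0.5% DMSO, in duplicate. GADD45G mRNA was measured by TaqMan qRT-PCR, normalised to ACTB, GAPDH and POLR2A, and fitted bidirectionally against DMSO.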

[11] = read-out: Glutamate-cysteine ligase regulatory (GCLM), GCLM (gene 2730); test: LTEA_HepaRG_GCLM: Life Technologies and Expression Analysis (LTEA) Assay for Glutamate-cysteine ligase regulatory (GCLM) using HepaRG (AID 2283500)
Summary of the method: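 Human liver HepaRG cultures receive test chemicals for 48 hours at up to 100 uM in 0.5% DMSO. GCLM expression is measured by qRT-PCR and analysed for increases or decreases against vehicle.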

[12] = read-out: Glutathione S-transferase M3 (GSTM3), GSTM3 (gene 2947); test: LTEA_HepaRG_GSTM3: Life Technologies and Expression Analysis (LTEA) Assay for Glutathione S-transferase M3 (GSTM3) using HepaRG (AID 2283501)
Summary of the method: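 Differentiated HepaRG cells in serum-free induction medium were exposed in duplicate for 48 h to 8 half-log concentrations up to 100 uM in 0.5% DMSO. GSTM3 mRNA was measured by TaqMan qRT-PCR, normalized to ACTB/GAPDH/POLR2A, and fitted bidirectionally versus DMSO.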

[13] = read-out: Heat shock 70 kDa protein 1 (HSPA1A), gene 3303; test: LTEA_HepaRG_HSPA1A: Life Technologies and Expression Analysis (LTEA) Assay for Heat shock 70 kDa protein 1 (HSPA1A) using HepaRG (AID 2283502)
Summary of the method: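 HSPA1A induction in human HepaRG liver cells is measured after 48 h of chemical treatment (100 uM maximum, 0.5% DMSO vehicle). Expression comes from qRT-PCR normalized to endogenous controls.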

[14] = read-out: Hypoxia-inducible factor 1-alpha (Homo sapiens) (UniProt Q16665); test: LTEA_HepaRG_HIF1A: Life Technologies and Expression Analysis (LTEA) Assay for Hypoxia-inducible factor 1 (HIF1A) Trancription factor using HepaRG (AID 2283503);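 note: HIF1A transcript by TaqMan qRT-PCR normalized to ACTB GAPDH and POLR2A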
Summary of the method: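 HepaRG, 48 h exposure, 8-pt half-log series from 100 uM, 0.5% DMSO vehicle, duplicates. Readout: HIF1A transcript by qRT-PCR (Fluidigm array), housekeeping-normalised. Bidirectional curve fit vs DMSO baseline.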

[15] = read-out: 3-Hydroxy-3-Methylglutaryl-CoA Synthase 2 (HMGCS2), HMGCS2 (gene 3158); test: LTEA_HepaRG_HMGCS2: Life Technologies and Expression Analysis (LTEA) Assay for 3-Hydroxy-3-Methylglutaryl-CoA Synthase 2 (HMGCS2) using HepaRG (AID 2283504)
Summary of the method: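 Differentiated human HepaRG cells were exposed in duplicate for 48 h in serum-free induction medium to eight concentrations (top 100 uM, half-log steps, 0.5% DMSO). HMGCS2 mRNA was quantified by TaqMan qRT-PCR, normalised to ACTB, GAPDH and POLR2A, then fitted bidirectionally against DMSO.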

[16] = read-out: HGF (gene 3082); test: LTEA_HepaRG_HGF: Life Technologies and Expression Analysis (LTEA) Assay for Hepatocyte Growth Facto (HGF) using HepaRG (AID 2283505)
Summary of the method: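 Differentiated human HepaRG cells in serum-free induction medium were exposed in duplicate for 48 h to eight concentrations (top 100 uM, half-log steps, 0.5% DMSO). HGF mRNA was quantified by qRT-PCR, normalized to ACTB, GAPDH and POLR2A.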

[17] = read-out: Insulin Like Growth Factor 1 (IGF1), IGF1 (gene 3479); test: LTEA_HepaRG_IGF1: Life Technologies and Expression Analysis (LTEA) Assay for Insulin Like Growth Factor 1 (IGF1) using HepaRG (AID 2283506)
Summary of the method: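 Using human HepaRG liver cells, IGF1 transcript induction or suppression is measured 48 h after dosing across eight concentrations capped at 100 uM. Values derive from bidirectional concentration-response fitting with DMSO as baseline.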

[18] = read-out: Intercellular Adhesion Molecule 1 (ICAM1), ICAM1 (gene 3383); test: LTEA_HepaRG_ICAM1: Life Technologies and Expression Analysis (LTEA) Assay for Intercellular Adhesion Molecule 1 (ICAM1) using HepaRG (AID 2283507)
Summary of the method: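 Differentiated HepaRG cells in serum-free induction medium were exposed in duplicate for 48 h to eight half-log concentrations up to 100 uM in 0.5% DMSO. Transcript levels were measured by qRT-PCR normalized to ACTB, GAPDH and POLR2A; bidirectional fits relative to DMSO.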

[19] = read-out: Insulin-like growth factor-binding protein 1 (IGFBP1), IGFBP1 (gene 3484); test: LTEA_HepaRG_IGFBP1: Life Technologies and Expression Analysis (LTEA) Assay for Insulin-like growth factor-binding protein 1 (IGFBP1) using HepaRG (AID 2283508)
Summary of the method: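 Differentiated human HepaRG cells in serum-free induction medium were exposed in duplicate for 48 h to eight concentrations, top 100 uM with half-log dilutions, in 0.5% DMSO. Transcript levels came from qRT-PCR normalised to ACTB, GAPDH and POLR2A, fitted bidirectionally against DMSO.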

[20] = read-out: Interleukin 6 (IL6), IL6 (gene 3569); test: LTEA_HepaRG_IL6: Life Technologies and Expression Analysis (LTEA) Assay for Interleukin 6 (IL6) using HepaRG (AID 2283509)
Summary of the method: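 HepaRG, ~100,000 cells/well, 48 h pre-culture; serum-free induction medium; cmpd 8-pt half-log from 100 uM, 0.5% DMSO, duplicate, 48 h. Lysis in RLT, TaqMan qRT-PCR; gain or loss vs DMSO.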

Measured: outcome

Chain of Hypoxia-inducible factor 1-alpha (Homo sapiens) (Q16665 whole entry, looked up): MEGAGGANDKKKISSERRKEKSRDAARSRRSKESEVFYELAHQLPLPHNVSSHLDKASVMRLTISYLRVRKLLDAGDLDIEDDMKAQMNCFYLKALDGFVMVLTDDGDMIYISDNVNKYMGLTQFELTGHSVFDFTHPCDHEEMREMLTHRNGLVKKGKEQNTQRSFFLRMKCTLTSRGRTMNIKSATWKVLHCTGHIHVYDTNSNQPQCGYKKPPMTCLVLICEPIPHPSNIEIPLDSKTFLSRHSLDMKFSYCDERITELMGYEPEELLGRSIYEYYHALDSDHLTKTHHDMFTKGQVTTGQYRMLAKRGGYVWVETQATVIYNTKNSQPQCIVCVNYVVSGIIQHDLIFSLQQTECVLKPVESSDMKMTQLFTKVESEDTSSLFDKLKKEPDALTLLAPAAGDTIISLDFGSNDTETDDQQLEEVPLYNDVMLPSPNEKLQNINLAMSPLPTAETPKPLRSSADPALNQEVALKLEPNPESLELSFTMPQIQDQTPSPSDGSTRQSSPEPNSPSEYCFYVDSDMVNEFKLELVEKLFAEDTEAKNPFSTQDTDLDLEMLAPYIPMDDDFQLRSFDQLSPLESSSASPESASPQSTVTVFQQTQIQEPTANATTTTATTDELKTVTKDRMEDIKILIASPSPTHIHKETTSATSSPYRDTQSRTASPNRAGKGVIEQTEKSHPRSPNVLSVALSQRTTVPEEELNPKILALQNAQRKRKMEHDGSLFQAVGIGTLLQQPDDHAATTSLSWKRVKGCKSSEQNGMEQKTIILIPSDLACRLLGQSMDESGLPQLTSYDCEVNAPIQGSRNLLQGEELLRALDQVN
Chain of Cytochrome P450 3A7 (Homo sapiens) (P24462 whole entry, looked up): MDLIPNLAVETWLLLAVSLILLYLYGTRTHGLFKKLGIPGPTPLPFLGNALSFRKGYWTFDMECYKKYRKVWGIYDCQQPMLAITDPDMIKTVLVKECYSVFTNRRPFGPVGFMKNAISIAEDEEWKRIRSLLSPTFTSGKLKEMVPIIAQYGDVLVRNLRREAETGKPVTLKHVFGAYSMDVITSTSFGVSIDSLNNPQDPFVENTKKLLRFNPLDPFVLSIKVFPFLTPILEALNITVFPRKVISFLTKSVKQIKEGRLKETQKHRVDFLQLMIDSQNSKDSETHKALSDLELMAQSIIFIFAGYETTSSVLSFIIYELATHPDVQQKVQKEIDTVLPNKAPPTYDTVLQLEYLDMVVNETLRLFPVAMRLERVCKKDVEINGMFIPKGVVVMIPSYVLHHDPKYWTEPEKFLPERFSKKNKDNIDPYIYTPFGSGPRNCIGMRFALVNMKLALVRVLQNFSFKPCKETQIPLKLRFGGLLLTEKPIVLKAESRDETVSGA

CCC(C)=NO
inactive: [1] | [2] | [3] | [4] | [5] | [6] | [7] | [8] | [9] | [10] | [11] | [12] | [13] | [14] | [15] | [16] | [17] | [18] | [19] | [20]
